Screening results as filed in PubChem.
HCT116 bCat-KO = beta-catenin-lacking colon tumor cell growth suppression | HCT116 beta-catenin knockout viability, CellTiter-Glo, 60 h; stronger effect = lower value | viability, % at 10 µM | hit rate 1.5% among 140,000;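 active means viability at or under a set limit, the compound median less 4 SD, cut at about 6% in these data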
WT yeast gro inh = growth inhibition of WT yeast, mitochondrial fusion screen. mitochondrial fusion phenotypic screen, WT strain. inhibition, % at 10 µM. hit rate 2.1% among 190,000. AID 1362; in the data active means inhibition above about 58%; tested in S. cerevisiae
HCT116 PTEN-null = PTEN-deleted cell growth suppression; hit rate 1.2% among 140,000; AID 827; HCT116 PTEN-null viability, CellTiter-Glo, 60 h; stronger effect = lower value; viability, % at 10 µM;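 active means viability at or below a set limit, 4 SD under the median of all tested compounds, cut at about 3.7% in these data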;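 further: PTEN knockout HCT116 line with beta catenin targeted HCT116 as companion control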
DAT uptake mod = human DAT dopamine uptake with cocaine, either direction; Q01959; LLC-PK1 hDAT cells, [14C]-dopamine uptake with cocaine IC80; actives deviate in either direction; B-score at 10 µM; hit rate 1.3% among 110,000;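 active means Z score or B-score, a plate-position-corrected score, falls beyond the plate's 99.7% confidence bounds, in either direction; inactive means both scores lie inside the 99.7% bounds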
Target sequence (Q01959 whole entry, looked up): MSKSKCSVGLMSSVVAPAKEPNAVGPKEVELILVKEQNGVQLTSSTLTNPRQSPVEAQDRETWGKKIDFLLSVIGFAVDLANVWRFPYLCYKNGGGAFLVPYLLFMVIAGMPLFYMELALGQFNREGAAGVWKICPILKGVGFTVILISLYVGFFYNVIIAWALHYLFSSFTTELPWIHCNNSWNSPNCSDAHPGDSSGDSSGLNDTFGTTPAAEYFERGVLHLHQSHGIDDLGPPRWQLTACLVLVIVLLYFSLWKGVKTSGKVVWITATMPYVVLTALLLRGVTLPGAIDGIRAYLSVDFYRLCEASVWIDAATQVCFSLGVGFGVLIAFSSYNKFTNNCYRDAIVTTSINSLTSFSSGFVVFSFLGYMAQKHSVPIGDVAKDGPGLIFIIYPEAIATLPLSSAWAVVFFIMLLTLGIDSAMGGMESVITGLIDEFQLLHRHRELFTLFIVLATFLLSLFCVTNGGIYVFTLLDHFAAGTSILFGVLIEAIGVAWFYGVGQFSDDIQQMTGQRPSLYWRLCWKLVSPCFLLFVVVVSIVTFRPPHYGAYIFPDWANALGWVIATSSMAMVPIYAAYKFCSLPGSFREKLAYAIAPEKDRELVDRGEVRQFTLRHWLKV
A number is an active result; n = inactive; x = no result given. A selection: hits, their analogues and other compounds. The true share with any hit is near 3.6%.

SMILES | HCT116 bCat-KO | WT yeast gro inh | HCT116 PTEN-null | DAT uptake mod
N#Cc1cccc2cnccc12 | n | n | n | -2.9
CCCOc1cccc(NC(=O)OC2CCN(C)CC2)c1 | n | n | n | x
CCC(/C=C1\Sc2ccc(OC)cc2N1CCO)=C\c1sc2ccc(OC)cc2[n+]1CCO | 2.5 | 84.0 | 0.9 | x
CC(O)[C@H]1CNC(=O)C(=O)N1CCc1cc(C(F)(F)F)cc(C(F)(F)F)c1 (some centres undefined) | x | x | x | n
C#CCNC(=O)C1=C[C@H](C2CCCCC2)C[C@H](OCCCCO)O1 | x | n | x | n
CC(C)(C)c1ccc(OCCNC(=S)Nc2ccccc2)cc1 | x | 81.8 | x | x
CC1CCCCN1C(=O)/C=C/c1ccccc1[N+](=O)[O-] (centres undefined) | x | n | x | x
CC1CCN(CCNC(=S)Nc2ccc(Cl)cc2)CC1 | x | n | x | x
c1ccc2c(c1)nc(CN1CCOCC1)n1c3ccccc3nc21 | n | 81 | n | n
Cc1ccc(-c2nn(-c3cccc(F)c3)cc2CN2CCN(c3ccccn3)CC2)o1 | x | n | x | x
CCCCC1=CC2=C(c3ccco3)C(=O)C(C)(OC(=O)c3ccc(OC)cc3)C(=O)C2=CN1CC(C)C (centres undefined) | x | x | x | n
Cc1ccc(NC(=O)Cn2cc(C(F)(F)F)cc(Cl)c2=O)cc1Cl | x | n | x | x
COc1ccc(Cc2c[nH]c(=O)[nH]c2=O)cc1 | n | n | n | n
Cc1ccc(O)c(NC(=S)NC(=O)c2ccccc2Cl)c1 | x | n | x | x
O=C(N/N=C\c1ccc([N+](=O)[O-])s1)c1cncc(Br)c1 | 3.4 | n | 1.5 | x
COc1ccc2nc3ccccc3nc2c1NC(=O)c1ccc(Cl)cc1Cl | n | n | n | x
N=c1n(CC(=O)c2ccc([N+](=O)[O-])cc2)c2ccccc2n1Cc1ccccc1 | 1.7 | n | 1.8 | x
COc1ccc2c3c(cccc13)N(C)N=C2C | n | n | n | x
O=C(Oc1c(Cl)cc(Cl)c2cccnc12)c1ccco1 | 3.5 | n | n | n
COc1cccc(/C=N/NC(=O)c2cc3c(OC)cccc3[nH]2)c1O | 6.0 | n | 2.6 | x
O=C(COC(=O)C1COc2ccccc2O1)NC(=O)Nc1ccc2c(c1)OCCO2 (centres undefined) | n | 98.7 | n | n
O=C(COC(=O)c1c2c(nc3ccccc13)CCCCC2)c1ccc(Cl)s1 | n | n | n | x
CCOC(=O)C(O)(CC(=O)c1ccc(OC)cc1)C(F)(F)F (centres undefined) | n | n | n | -8.8
Cc1[nH]c2ccccc2c1C(=O)COC(=O)C1CCC(=O)N1 (centres undefined) | n | n | n | n
COCC(C)NC(=O)/C=C/c1ccc(OC)cc1 (centres undefined) | x | n | x | x
SMILES | HCT116 bCat-KO | WT yeast gro inh | HCT116 PTEN-null | DAT uptake mod
CCOC(=O)CSc1nc2cc(C)ccc2cc1C#N | n | n | n | n
CCCSc1cc(NCCOC(C)=O)c([N+](=O)[O-])c2nonc12 | n | n | n | x
Cc1ccc(/C(=N\O)c2oc3c(C)c4oc(=O)cc(C)c4cc3c2C)cc1 | 2.0 | 70 | 2.6 | x
O[C@@H]([C@H](O)[C@H](O)CBr)[C@H](O)CBr | x | x | x | n
Cc1ccc(NNc2c(C)nc3ccccc3nc2=O)cc1 | x | n | x | x
CC(C)NC(=S)NC(=O)c1ccc(-c2ccccc2)cc1 | n | 67 | n | x
CCc1cccc(C)c1NC(=O)C1CN(S(=O)(=O)c2ccccc2)CCN1S(=O)(=O)c1ccccc1 (centres undefined) | n | n | n | x
CCOC(=O)C1CCN(c2nc(-c3ccc(C)cc3)nc3ccccc23)CC1 | x | 71 | x | x
Cn1c(O)c(N=NC(=S)Nc2ccccc2F)c2cc(S(=O)(=O)N3CCOCC3)ccc21 | x | 74 | x | x
Cc1cccc(-n2c(O)c(C=Nc3c(C)n(C)n(-c4ccccc4)c3=O)c3ccccc3c2=O)n1 | n | n | n | 3.8
N#Cc1c(NC(=O)COC(=O)c2ccc(S(=O)(=O)N3CCCC3)cc2)sc2c1CCCCC2 | n | n | n | x
COC(=O)c1ccc(CN2C(=O)C3CCCCC3C2=O)o1 (centres undefined) | x | n | x | x
O=S(=O)(NC1CCCCC1Oc1ccccc1)c1ccc(Cl)cc1 (centres undefined) | n | 61.0 | n | x
CC1CCN(S(=O)(=O)c2cccc(C(=O)O)c2)CC1 | n | n | n | n
Cc1ccc(C2CN(C)C3(C(=O)Nc4ccccc43)C23COc2ccccc2C3=O)cc1 (centres undefined) | n | 73 | n | x
CCC(Sc1nnnn1-c1ccccc1)C(=O)Nc1nc2ccccc2s1 (centres undefined) | n | 58 | n | n
Cc1nc(N(C)Cc2ccccc2)c2nnn(Cc3ccccc3)c2n1 | n | 80 | n | n
COC(=O)c1sc2nc(N3CCCCC3)c3c(c2c1N)CCCC3 | n | n | n | n
O=C(NC(=S)N1CCN(Cc2ccc3c(c2)OCO3)CC1)c1cccc(Br)c1 | n | 60 | n | x
C=C(C)COc1ccc(-c2nc(N)ncc2-c2ccc(OC)cc2)c(O)c1 | n | 84 | n | n
CCOC(=O)C1(Cc2ccc(OC)cc2)CCN(C(=O)c2cc3ccccc3[nH]2)CC1 | x | n | x | x
CC(=O)N1N=C(c2cccc([N+](=O)[O-])c2)OC1c1cccc(Br)c1 (centres undefined) | x | 66 | x | x
Cc1ccccc1Nc1nc(CSc2nnnn2-c2ccccc2)cs1 | n | n | n | -8
CCOC(=S)SCC(=O)Nc1nccs1 | x | n | x | x
CCc1ccc(Cc2cnc(NC(=O)C3=NCCN3)s2)cc1 | x | n | x | x
SMILES | HCT116 bCat-KO | WT yeast gro inh | HCT116 PTEN-null | DAT uptake mod
CCOC(=O)C1CCN(c2nc3ccccc3nc2C(C#N)C(=O)NCCc2ccccc2)CC1 (centres undefined) | n | 82 | n | x
C=CCOC(=O)c1cn(CC)c2nc(C)ccc2c1=O | x | n | x | x
COc1ccc(S(=O)(=O)N2CCc3ccccc32)cc1C(=O)OCc1c(C)noc1C | n | n | n | n
S=C(NCc1ccco1)NC1CCCc2ccccc21 (centres undefined) | x | n | x | x
c1ccc(-c2csc3ncnc(NCC4COc5ccccc5O4)c23)cc1 (centres undefined) | n | 72 | n | x
COc1ccccc1C(=O)NNC(=O)c1sccc1-n1cccc1 | x | n | x | x
CC(C)CCNC(=S)Nc1ccc([N+](=O)[O-])cc1 | n | 79 | n | x
Cc1ccc2c(c1)c1c(n2CC(O)CNC2CCCCC2)CCCC1 (centres undefined) | x | 93.1 | x | n
COc1cc(-c2nnc3sc(-c4cccs4)nn23)cc(OC)c1OC | 4.0 | n | 3.0 | n
CCCCCCSc1nc2c(c(=O)[nH]c(=O)n2C)n1C | n | n | n | n
COc1ccc2oc(=O)c(-c3csc(Nc4cccc(O)c4)n3)cc2c1 | n | 74.0 | n | x
Cc1ccc(/C=C/C(=O)OCC(=O)NC(C)C)o1 | x | n | x | x
O=C(/C=C/c1ccc(Cl)cc1)NCCN1CCOCC1 | n | n | n | -7.8
COc1ccc(-c2nnc3ccc(SCC(=O)Nc4nc5ccc(C)cc5s4)nn23)cc1OC | n | n | n | x
O=C(N/N=C/c1ccc(Cl)cc1)c1sccc1OCc1ccc(F)cc1 | 6.0 | n | n | n
Cn1c(/C=C/c2ccc([N+](=O)[O-])o2)nc2ccccc2c1=O | 1.8 | n | 1.5 | n
Cc1ccc(C)c(NC(=O)Cn2nc(C(F)(F)F)cc2C2CC2)c1 | 5.3 | n | n | n
Cc1ccc(-n2cc(CN(C)CCc3cn[nH]c3)c(-c3cccc(C)c3)n2)cc1 | x | n | x | x
Cn1ccnc1SCC(=O)Nc1cccc(S(=O)(=O)N2CCCCC2)c1 | x | n | x | x
O=C(CSc1ccc2ccccc2c1)Nc1ccc(S(=O)(=O)Nc2nccs2)cc1 | n | n | n | x
